This is an account of results in PubChem BioAssay AID431 (Sanford-Burnham Center for Chemical Genomics, 2006).

Out of some 63,000 compounds screened, about 1,100 (1.7%) were called active. What follows is part of a selection rich in actives, with near analogues and random picks from the rest. Measured potencies and affinities stand elsewhere. A number with no mark means an inactive call.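 How the source made its calls: active means compounds whose percent cytotoxicity in the single-dose primary screen, scaled between solvent and toxic-drug controls, exceeds 50; inactive means the rest.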

The experiment in a line: cytotoxicity in KRAS-transformed pancreatic duct cells, primary screen, cell-based, fluorescence, HTS (AID 431).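 Further: 0% = DMSO solvent wells and 100% = doxorubicin-treated wells.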 The settings on record: HPDE-C7K KRASV12 cells, Alamar Blue viability, 48 h; at 10 µM; active compounds read high.
Regarding `Cc1cc(-c2ccco2)n2c(nc3ccccc32)c1C#N`, the cytotoxicity was 18.2%. As for `O=C(CCc1ccccc1)Nc1ccc(NC(=O)c2ccco2)cc1`, the cytotoxicity was -8.3%.

Consider `COc1ccccc1-c1nnn(CC#N)n1`, for which the cytotoxicity was 6.1%.

Regarding `c1ccc(-c2csc(Nc3cccnc3)n2)nc1`, the cytotoxicity is 4.5%. Next, `Cc1c(C(=O)N2CCOCC2)[nH]c2c1C(=O)CC(c1ccc(Cl)cc1)C2` (centres undefined): -7.4%; `CCOc1cccc(-c2nc3cc(C)ccc3o2)c1`: -4.3%. As to `CCN(CC)S(=O)(=O)c1ccc(-c2nnc(SCC(=O)Nc3nc(C)cs3)o2)cc1`, the cytotoxicity is 20.5%.

In the case of `COc1ccc(-c2cc(C(F)(F)F)nc(SCCC(=O)NCc3ccco3)n2)cc1`, the cytotoxicity was -8.8%. For the molecule `NS(=O)(=O)c1ccc(NC(=O)CSC2CCCCC2)cc1`, the cytotoxicity is -3.7%. Next, `CCCn1nnc(NC(=O)c2cc3ccccc3o2)n1`: -13.2%; `N=c1n(CCN2CCCC2)c2ccccc2n1CC(O)c1ccco1` (centres undefined): -3.9%; `Nc1nnnn1/N=C/C=C/c1ccccc1`: -19.8%.

Take `COc1ccc(-c2nnnn2-c2ccccc2OC)cc1`: the cytotoxicity is 36.6%. Next, `Cc1ccc(-c2nnc3ccc(SCC(=O)N4CCCCC4)nn23)cc1`: -7%; `CC1=CC(C)(C)N2C(=O)C3(C(C#N)=C(N)Oc4cc(O)ccc43)c3cccc1c32` (centres undefined): 74.3% (active); `Cc1ccc(C2(C(F)(F)F)NC(=O)N3CCN=C3S2)cc1` (centres undefined): 76.6% (active). Next, `COC(=O)c1cccc(NC(=O)C2COc3ccccc3O2)c1` (centres undefined): -26.2%; `O=C(NCC1CCCO1)c1cc2n(n1)C(C(F)(F)F)CC(c1ccc(Br)cc1)N2` (centres undefined): 6.4%.

As to `O=c1[nH]c2ccccc2n1CCCN1CCN(C(c2ccccc2)c2ccccc2)CC1`, the cytotoxicity was 31.4%.

Turning to `CCCCNC(=O)c1c(N)n(/N=C/c2ccccn2)c2nc3ccccc3nc12`, the cytotoxicity is 38.1%. For the molecule `COc1cc2[nH]c(=O)n(CCCCCC(=O)N3CCN(c4ccccc4)CC3)c(=O)c2cc1OC`, the cytotoxicity is 15.8%.

Take `CCOc1ccc(N(CC(=O)NCc2cccs2)S(=O)(=O)c2c(C)noc2C)cc1`: the cytotoxicity is -1.7%.

In the case of `Cc1ccc2[nH]c3c(c2c1)CN(C(=O)CN1CCN(c2ccccc2F)CC1)CC3`, the cytotoxicity is 22.5%. Take `COc1ccccc1NC(=O)N(Cc1ccco1)Cc1cc2ccc(C)c(C)c2[nH]c1=O`: the cytotoxicity is 63.7% (active).
